# Sampled rows, rich in hits. Any-hit rate of the full collection: about 3%.
# SENP6 inh: SENP6 protease inhibition; Q9GZR1; Recombinant SENP6 catalytic domain, aminoluciferin luminescence; inhibition, % at 10 µM; AID 2599; actives 1.8% (n = 330,000);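 active means inhibition above about 50% at the single tested dose, limit read from the data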;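 further: plate controls were DMSO wells with enzyme for no effect and DMSO wells lacking enzyme for full effect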
# Target sequence (Q9GZR1 628-1112 limits assumed): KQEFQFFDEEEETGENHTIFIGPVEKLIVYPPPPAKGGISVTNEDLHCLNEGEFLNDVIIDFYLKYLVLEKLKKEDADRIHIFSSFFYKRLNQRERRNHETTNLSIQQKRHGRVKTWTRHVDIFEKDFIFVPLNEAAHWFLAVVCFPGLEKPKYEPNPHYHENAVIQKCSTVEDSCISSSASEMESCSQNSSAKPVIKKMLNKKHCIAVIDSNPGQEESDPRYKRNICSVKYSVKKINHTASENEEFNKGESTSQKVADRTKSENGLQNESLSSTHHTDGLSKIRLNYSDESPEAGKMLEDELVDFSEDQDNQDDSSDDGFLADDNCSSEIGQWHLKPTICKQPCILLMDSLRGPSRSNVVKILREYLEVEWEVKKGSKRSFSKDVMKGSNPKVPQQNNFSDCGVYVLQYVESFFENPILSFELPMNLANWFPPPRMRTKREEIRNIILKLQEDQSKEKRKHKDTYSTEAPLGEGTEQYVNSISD
# SENP8 block-1: inhibitors of human SENP8 protease; Q96LD8; purified SENP8, Z-RLRGG-aminoluciferin cleavage, luminescence; inhibition, % at 10 µM; actives 1.2% (n = 330,000); AID 2540; in the data active means inhibition above about 50%
# TRAIL sens C8: sensitizes caspase-8 expressing cells to TRAIL | AID 624354 | inhibition (viability loss, TRAIL sensitization), % at 10 µM | actives 1% (n = 360,000) | NB7+C8 cells + TRAIL, ATPlite viability luminescence;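 active means compounds causing at least 50% loss of cell viability in the single-dose screen, relative to plate controls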
# SENP8 block-2: SENP8 (human) protease inhibition | Q96LD8 | recombinant SENP8, Nedd8 substrate fluorescence | inhibition, % at 20 µM | actives 0.64% (n = 360,000); in the data active means inhibition mostly above about 40%, no sharp cut-off; inactive means mostly below about 27%
# SENP7 block: inhibitors of human SENP7 protease; Q9BQF6; recombinant SENP7, Z-RLRGG-aminoluciferin luminescence, 40 min; inhibition, % at 5 µM; actives 1.5% (n = 330,000);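 active means inhibition above about 50% at the single test dose, limit read from the data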;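 further: plate controls were DMSO with enzyme for no effect and no enzyme buffer wells for full effect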
# PPC-1+TRAIL kill: compounds killing PPC-1 cancer cells with TRAIL present (potentiator screen, no TRAIL-free arm) | PPC-1 cells + TRAIL, ATPLite viability luminescence | cell killing (% activity), % at 4 µM or 5 µM | actives 0.41% (n = 220,000);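 active means cell killing above 50% in the first pass at 4 µM, then a duplicate retest at 5 µM averaging 50% or more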;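 further: plate controls were cells with TRAIL plus DMSO for no effect and medium-only wells lacking cells for full effect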
# Numbers without * were called inactive; i = inactive; · = no result shown.
SMILES,SENP6 inh,SENP8 block-1,TRAIL sens C8,SENP8 block-2,SENP7 block,PPC-1+TRAIL kill
COC(=O)c1sccc1NC(=O)Nc1ccccc1F,70*,88*,-2,7,98*,17
Cc1ccccc1Cn1nnc2c1C(=O)c1ccccc1C2=O,13,9,52*,26,13,·
CCCOc1cc(N)ccc1C(=O)OCCN(CC)CC,-12,10,1,6,3,·
Cc1cc(C)cc(OCC(=O)O/N=C(\N)c2ccccn2)c1,-20,-6,2,17,7,3
Cc1ccc(NC(=O)COC(=O)CNC(=O)c2ccc(Br)cc2)c(C)c1,-2,-3,-1,1,8,31
CCN1C(=C(C#N)C#N)C=Cc2ccccc21,-8,-3,-5,14,-5,4
CN(c1ccccc1)S(=O)(=O)c1cccc(NC(=O)C2CCCO2)c1 (centres undefined),9,3,-12,4,8,·
c1ccc(NCc2nc3ccccc3n2CCOc2ccccc2)cc1,66*,48,-4,11,33,-7
O=C(Nc1cccc2nsnc12)c1ccc(F)cc1,9,-8,2,-410,30,2
Cc1csc(NC(=O)CSc2nc3[nH]c(=O)cc(O)c3s2)n1,·,·,58*,i,·,·
O=C1C=C(Nc2cccnc2)c2ccccc2C1=O,·,·,70*,91*,·,·
CC(C)(C)c1ccc(C(=O)Nc2cccc(S(=O)(=O)NC3=NCCC3)c2)cc1,9,-6,86*,2,-1,·
Nc1c(N(CCC2=CCCCC2)C(=O)COc2ccc(F)cc2)c(=O)[nH]c(=O)n1Cc1ccccc1,3,5,73*,2,6,·
CCCCCCCN(C(=O)CCl)c1ccccc1C,-15,-13,88*,5,-8,18
Cc1ccc(Nc2n[nH]c(C)c2[N+](=O)[O-])cc1,-7,-11,-5,25,-3,33
COc1ccc(S(=O)(=O)N2CCN(C(=O)C3CC3)CC2)cc1Br,-19,-18,11,1,-8,·
CCCn1c(C)cc(C(=O)COC(=O)c2cc(S(=O)(=O)NCC(C)C)c(Cl)cc2Cl)c1C,7,3,94*,11,-3,-11
CCOC(=O)c1ccc(N=Cc2nc(-c3ccccc3)oc2OC(C)=O)cc1,-35,-13,-13,-6,-8,4
CCC(CC)CN1CCN=C1N(C)C,2,6,-5,22,6,·
CCN(CC)S(=O)(=O)c1cc(NC(=O)Cn2ncc(Cl)c(Cl)c2=O)ccc1C,4,-2,62*,4,-4,17
COc1ccc(Nc2cccc3ccccc23)cc1,29,4,56*,i,23,·
Cc1ccc(NC(=O)CN(C)C2CCCCC2)cc1Cl,-8,-11,-2,6,4,·
CCOC(=O)COc1ccccc1/C=C\[N+](=O)[O-],·,·,23,16,·,14
Cc1ccc(N=Nc2c(C)[nH]n(C(N)=S)c2=O)cc1,79*,74*,5,18,63*,33
CC1CN(Cc2ccccc2)c2ccccc2NC1=S (centres undefined),2,-1,1,19,1,52*
Cc1cccc(Cn2nnc3c2C(=O)c2ccccc2C3=O)c1,25,1,51*,34,9,33
COc1ccc(NS(=O)(=O)c2cccc(C(=O)N/N=C/c3c(F)c(F)c(F)c(F)c3F)c2)cc1,·,·,66*,-33,·,·

# Screening data (PubChem BioAssay)
